Measurements as given in PubChem BioAssay (Tox21).
“And” between values parts separate entries of the source, which are not always exact repeats. Identical values can stand only once. Results filed as inconclusive are left out. Where a call stands in place of a potency, no number is given. Where a structure was tested more than once in an assay, its records may differ in their call. The source made the active and inactive calls. Unless noted, calls follow the shape of the dose curve; as a rule, active = well fitted curve in the direction sought with a large enough effect in the repeat runs; inconclusive = weak or mixed curves; inactive = no such curve, though single readings can be large; an effect the other way counts as inactive or inconclusive.

Tests used:
[1] = biological target: Nuclear receptor subfamily 1 group I member 2 (Homo sapiens) (UniProt O75469); test: Human pregnane X receptor (PXR) small molecule agonists, qHTS assay (AID 1346982); also: nearly all actives have a fitted effect of over 35% in size; also: potency is read from the fitted curve at half-maximal effect
Procedure, shortened: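 PXR-Luc HepG2 cells (CYP3A4 promoter-driven luciferase) were seeded in medium with 5% charcoal-stripped FBS, left 5 hr at 37 C, then exposed to compounds in DMSO for 24 hr. Luminescence was read after ONE-Glo addition.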

[2] = biological target: Cytochrome P450 2C19 (Homo sapiens) (UniProt P33261); test: Cytochrome P450 Family 2 Subfamily C Member 19 (CYP2C19) small molecule antagonists: luciferase reporter qHTS assay (AID 1671197); also: nearly all actives have a fitted effect of over 65% in size; also: potency is read from the fitted curve at half-maximal effect
Procedure, shortened: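 CYP2C19 P450-Glo, 1536-well qHTS. Cpd + enzyme/proluciferin substrate 10 min RT; + NADPH regen, 37C 1 h; stop with luciferin detection reagent, 20 min RT, luminescence (RLU). Pos ctrl ketoconazole.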

[3] = biological target: Cytochrome P450 2C9 (Homo sapiens) (UniProt P11712); test: Cytochrome P450 Family 2 Subfamily C Member 9 (CYP2C9) small molecule antagonists: luciferase reporter qHTS assay (AID 1671198); also: nearly all actives have a fitted effect of over 50% in size; also: potency is read from the fitted curve at half-maximal effect
Procedure, shortened: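 Enzyme-substrate mix preincubated with compound 10 min at room temperature; reaction started with NADPH regeneration solution, 1 h 37C. Luminescent luciferin product read after 20 min detection reagent.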

[4] = biological target: Cytochrome P450 1A2 (Homo sapiens) (UniProt P05177); test: Cytochrome P450 Family 1 Subfamily A Member 2 (CYP1A2) small molecule antagonists: luciferase reporter qHTS assay (AID 1671199); also: nearly all actives have a fitted effect of over 50% in size; also: potency is read from the fitted curve at half-maximal effect
Procedure, shortened: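 Human CYP1A2 activity measured with a P450-Glo proluciferin substrate; compounds in DMSO preincubated 10 min at room temperature with enzyme-substrate mix, then NADPH regeneration system added for 1 h. Luciferin detection reagent, 20 min, luminescence read.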

[5] = biological target: Cytochrome P450 2D6 (Homo sapiens) (UniProt P10635); test: Cytochrome P450 Family 2 Subfamily D Member 6 (CYP2D6) small molecule antagonists: luciferase reporter qHTS assay (AID 1671196); also: nearly all actives have a fitted effect of over 50% in size; also: potency is read from the fitted curve at half-maximal effect
Procedure, shortened: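 CYP2D6 enzyme–substrate mix was held with compound for 10 min at room temperature, then NADPH regeneration solution was added and the reaction ran 1 h at room temperature. Luciferin product was detected by luminescence after 20 min with detection reagent.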

[6] = biological target: Voltage-gated inwardly rectifying potassium channel KCNH2 (Homo sapiens) (UniProt Q12809); test: Human Ether-a-go-go-Related Gene (hERG) channel small molecule antagonists: fluorescence cell-based qHTS assay (AID 1671200);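 also: hERG-expressing U2OS cells given a thallium stimulus after FluxOR II dye loading; series mostly up to about 77 µM; nearly all actives have a fitted effect of over 50% in size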
Procedure, shortened: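 U2OS cells expressing the channel were plated at 1000 cells/well, incubated overnight at 37 C, then loaded with FluxOR II thallium-sensitive dye for 1 h at room temperature in the dark, with a further 10 min at room temperature before stimulation.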

[7] = biological target: Cytochrome P450 3A4 (Homo sapiens) (UniProt P08684); test: Cytochrome P450 Family 3 Subfamily A Member 4 (CYP3A4) small molecule antagonists: luciferase reporter qHTS assay (AID 1671201)
Procedure, shortened: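 P450-Glo CYP3A4 system with proluciferin substrate; compounds preincubated 10 min RT with enzyme-substrate mix, then NADPH regeneration added for 1 h RT. Detection reagent 20 min, luminescence read as relative luminescence units.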

[8] = biological target: Acetylcholinesterase (Homo sapiens) (UniProt P22303); test: Acetylcholinesterase (AChE) small molecule antagonists: colormetric cell-based qHTS assay (AID 1347395; calls by dose curve; also: nearly all actives have a fitted effect of over 30% in size)
Procedure, shortened: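 SH-SY5Y cells, plated overnight at 37 C, were exposed to compounds for 30 min at 37 C and 5% CO2. Acetylthiocholine plus DTNB was then added, and thiocholine from endogenous AChE was quantified colorimetrically after 90 min at 37 C.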

[9] = biological target: Acetylcholinesterase (Homo sapiens) (UniProt P22303); test: Acetylcholinesterase (AChE) small molecule antagonists: enzyme-based qHTS assay with human liver microsomes (AID 1347399; calls by dose curve; also: nearly all actives have a fitted effect of over 60% in size); settings: Potency: qHTS inhibition
Procedure, shortened: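 Recombinant human AChE (50 mU/mL in the enzyme mix) and human liver microsomes (0.25 mg/mL final) were preincubated with compound and NADPH (0.25 mg/mL final) for 30 min at 37 C. Acetylthiocholine/DTNB was then added; thiocholine was read colorimetrically after 10 min at room temperature.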

[10] = biological target: Nuclear receptor subfamily 1 group I member 2 (Rattus norvegicus) (UniProt Q9R1A7); test: Rat pregnane X receptor (rPXR) activation by small molecules, qHTS assay (AID 1346983); settings: rPXR luciferase reporter cells, One-Glo luminescence, 24 h; stronger effect = higher value; also: nearly all actives have a fitted effect of over 20% in size
Procedure, shortened: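 Luminescent readout (One-Glo luciferase, 30 min room temperature) followed 24 hr compound treatment at 37 C of rPXR cells plated 2,000 per well and preincubated 5hr; qHTS format with compounds delivered in DMSO.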

[11] = biological target: Acetylcholinesterase (Homo sapiens) (UniProt P22303); test: Acetylcholinesterase (AChE) small molecule antagonists: enzyme-based qHTS assay (AID 1347397; calls by dose curve; also: nearly all actives have a fitted effect of over 55% in size); settings: Potency: AChE enzyme activity inhibition
Procedure, shortened: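 rhAChE 50 mU/mL (dispensed) + cpd or DMSO, 30 min RT; add DTNB/acetylthiocholine cocktail, 10 min RT; colorimetric thiocholine readout. qHTS, 1536-well format.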

[12] = biological target: Acetylcholinesterase (Homo sapiens) (UniProt P22303); test: Acetylcholinesterase (AChE) small molecule antagonists: fluorescence cell-based qHTS assay (AID 1347398; calls by dose curve; also: nearly all actives have a fitted effect of over 50% in size); settings: Potency: AChE activity
Procedure, shortened: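 Read-out is Thiolite Green fluorescence at Ex/Em = 490/520 nm, formed by reaction with thiocholine released when cellular AChE in SH-SY5Y cells hydrolyzes acetylthiocholine. Compounds were preincubated 30 min at 37 C before substrate.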

Cytochrome P450 2C9 (Homo sapiens), sequence (P11712 whole entry, looked up): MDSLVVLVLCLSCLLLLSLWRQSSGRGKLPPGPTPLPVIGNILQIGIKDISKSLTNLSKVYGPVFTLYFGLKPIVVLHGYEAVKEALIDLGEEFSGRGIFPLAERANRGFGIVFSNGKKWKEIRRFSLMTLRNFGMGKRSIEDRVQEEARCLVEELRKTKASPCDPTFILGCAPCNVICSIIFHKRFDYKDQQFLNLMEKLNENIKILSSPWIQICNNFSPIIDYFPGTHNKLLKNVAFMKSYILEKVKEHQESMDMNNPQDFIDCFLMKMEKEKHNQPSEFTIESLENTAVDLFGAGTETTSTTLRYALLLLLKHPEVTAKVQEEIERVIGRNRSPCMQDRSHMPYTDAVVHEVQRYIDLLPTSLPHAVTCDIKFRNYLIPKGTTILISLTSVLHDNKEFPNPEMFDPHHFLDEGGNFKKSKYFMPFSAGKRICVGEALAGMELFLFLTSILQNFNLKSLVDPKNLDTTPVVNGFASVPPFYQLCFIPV
Acetylcholinesterase (Homo sapiens), sequence (P22303 whole entry, looked up): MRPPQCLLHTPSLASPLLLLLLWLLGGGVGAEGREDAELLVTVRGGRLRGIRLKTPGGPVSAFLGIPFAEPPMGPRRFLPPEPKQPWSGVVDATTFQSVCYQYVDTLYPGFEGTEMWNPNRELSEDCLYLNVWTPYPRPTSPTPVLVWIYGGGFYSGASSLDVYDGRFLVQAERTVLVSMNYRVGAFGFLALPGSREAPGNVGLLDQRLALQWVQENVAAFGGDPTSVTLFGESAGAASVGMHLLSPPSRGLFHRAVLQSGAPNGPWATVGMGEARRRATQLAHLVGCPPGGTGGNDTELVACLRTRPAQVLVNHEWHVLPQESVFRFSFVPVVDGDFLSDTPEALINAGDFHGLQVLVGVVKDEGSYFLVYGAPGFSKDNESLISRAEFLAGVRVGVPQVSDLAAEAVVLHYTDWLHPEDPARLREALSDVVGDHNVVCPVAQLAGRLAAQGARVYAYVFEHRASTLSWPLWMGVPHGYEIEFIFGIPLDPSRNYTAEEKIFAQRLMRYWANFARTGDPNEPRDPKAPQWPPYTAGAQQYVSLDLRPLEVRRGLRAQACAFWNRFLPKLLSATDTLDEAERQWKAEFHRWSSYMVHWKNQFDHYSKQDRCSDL
Cytochrome P450 1A2 (Homo sapiens), sequence (P05177 whole entry, looked up): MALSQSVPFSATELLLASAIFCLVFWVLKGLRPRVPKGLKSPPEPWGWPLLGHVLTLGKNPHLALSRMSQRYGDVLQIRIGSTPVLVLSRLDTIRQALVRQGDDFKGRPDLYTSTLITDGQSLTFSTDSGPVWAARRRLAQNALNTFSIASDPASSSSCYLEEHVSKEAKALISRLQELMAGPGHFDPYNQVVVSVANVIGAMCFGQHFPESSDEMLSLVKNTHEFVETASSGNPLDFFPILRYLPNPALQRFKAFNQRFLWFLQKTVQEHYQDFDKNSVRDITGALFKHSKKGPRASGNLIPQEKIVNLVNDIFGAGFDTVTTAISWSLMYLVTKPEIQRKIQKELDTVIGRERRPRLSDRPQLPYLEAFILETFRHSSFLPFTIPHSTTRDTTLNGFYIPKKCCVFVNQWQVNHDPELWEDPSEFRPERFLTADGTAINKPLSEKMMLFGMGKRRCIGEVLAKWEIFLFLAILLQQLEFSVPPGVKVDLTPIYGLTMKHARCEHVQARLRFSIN
Cytochrome P450 2D6 (Homo sapiens), sequence (P10635 whole entry, looked up): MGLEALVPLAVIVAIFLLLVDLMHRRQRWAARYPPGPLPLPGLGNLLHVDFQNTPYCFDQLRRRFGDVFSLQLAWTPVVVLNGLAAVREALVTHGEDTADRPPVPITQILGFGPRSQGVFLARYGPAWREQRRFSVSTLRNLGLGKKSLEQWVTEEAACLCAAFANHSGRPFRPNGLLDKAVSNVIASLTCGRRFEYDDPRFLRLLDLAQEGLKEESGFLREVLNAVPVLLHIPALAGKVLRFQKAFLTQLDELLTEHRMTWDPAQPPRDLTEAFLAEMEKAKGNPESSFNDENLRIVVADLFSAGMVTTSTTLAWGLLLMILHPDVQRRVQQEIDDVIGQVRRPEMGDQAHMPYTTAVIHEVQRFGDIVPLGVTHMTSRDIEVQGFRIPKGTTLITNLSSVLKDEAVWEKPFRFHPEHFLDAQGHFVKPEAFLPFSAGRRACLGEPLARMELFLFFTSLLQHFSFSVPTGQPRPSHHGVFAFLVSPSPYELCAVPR
Nuclear receptor subfamily 1 group I member 2 (Homo sapiens), sequence (O75469 whole entry, looked up): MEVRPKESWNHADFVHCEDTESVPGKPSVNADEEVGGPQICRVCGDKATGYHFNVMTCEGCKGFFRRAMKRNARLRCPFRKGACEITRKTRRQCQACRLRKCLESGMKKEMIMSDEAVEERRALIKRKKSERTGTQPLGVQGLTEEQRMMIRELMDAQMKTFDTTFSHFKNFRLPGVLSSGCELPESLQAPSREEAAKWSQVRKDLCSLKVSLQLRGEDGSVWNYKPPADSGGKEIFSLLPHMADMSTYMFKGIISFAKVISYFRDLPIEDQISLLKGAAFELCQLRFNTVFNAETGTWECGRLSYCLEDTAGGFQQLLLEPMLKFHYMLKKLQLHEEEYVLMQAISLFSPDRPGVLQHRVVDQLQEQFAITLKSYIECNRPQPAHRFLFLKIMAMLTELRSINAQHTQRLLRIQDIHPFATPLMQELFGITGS
Cytochrome P450 2C19 (Homo sapiens), sequence (P33261 whole entry, looked up): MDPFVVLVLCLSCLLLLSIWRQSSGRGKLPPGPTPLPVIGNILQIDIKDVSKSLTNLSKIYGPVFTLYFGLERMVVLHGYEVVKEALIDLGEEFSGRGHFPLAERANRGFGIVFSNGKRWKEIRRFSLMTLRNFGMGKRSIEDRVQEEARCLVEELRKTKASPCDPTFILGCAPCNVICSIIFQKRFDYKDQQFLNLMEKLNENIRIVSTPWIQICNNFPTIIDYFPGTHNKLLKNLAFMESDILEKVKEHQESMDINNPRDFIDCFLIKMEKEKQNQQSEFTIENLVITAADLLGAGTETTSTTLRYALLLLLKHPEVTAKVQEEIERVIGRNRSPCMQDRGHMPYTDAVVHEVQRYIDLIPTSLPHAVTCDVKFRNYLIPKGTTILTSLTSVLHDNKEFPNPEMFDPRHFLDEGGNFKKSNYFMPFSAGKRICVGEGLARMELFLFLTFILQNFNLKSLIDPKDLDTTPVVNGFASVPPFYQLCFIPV
Cytochrome P450 3A4 (Homo sapiens), sequence (P08684 whole entry, looked up): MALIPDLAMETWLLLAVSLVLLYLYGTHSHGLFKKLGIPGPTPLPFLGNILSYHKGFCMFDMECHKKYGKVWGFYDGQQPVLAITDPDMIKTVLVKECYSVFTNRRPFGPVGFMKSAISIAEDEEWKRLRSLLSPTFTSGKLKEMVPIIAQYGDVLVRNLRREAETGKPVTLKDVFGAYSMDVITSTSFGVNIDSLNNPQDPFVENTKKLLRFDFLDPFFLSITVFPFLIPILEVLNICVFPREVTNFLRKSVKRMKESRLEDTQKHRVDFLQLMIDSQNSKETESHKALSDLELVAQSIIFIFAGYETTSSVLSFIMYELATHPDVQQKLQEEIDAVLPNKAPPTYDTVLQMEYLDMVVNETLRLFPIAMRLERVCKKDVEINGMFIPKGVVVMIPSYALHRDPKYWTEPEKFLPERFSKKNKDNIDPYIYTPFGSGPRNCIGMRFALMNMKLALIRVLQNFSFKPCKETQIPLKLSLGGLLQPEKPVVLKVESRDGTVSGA
Voltage-gated inwardly rectifying potassium channel KCNH2 (Homo sapiens), sequence (Q12809 whole entry, looked up): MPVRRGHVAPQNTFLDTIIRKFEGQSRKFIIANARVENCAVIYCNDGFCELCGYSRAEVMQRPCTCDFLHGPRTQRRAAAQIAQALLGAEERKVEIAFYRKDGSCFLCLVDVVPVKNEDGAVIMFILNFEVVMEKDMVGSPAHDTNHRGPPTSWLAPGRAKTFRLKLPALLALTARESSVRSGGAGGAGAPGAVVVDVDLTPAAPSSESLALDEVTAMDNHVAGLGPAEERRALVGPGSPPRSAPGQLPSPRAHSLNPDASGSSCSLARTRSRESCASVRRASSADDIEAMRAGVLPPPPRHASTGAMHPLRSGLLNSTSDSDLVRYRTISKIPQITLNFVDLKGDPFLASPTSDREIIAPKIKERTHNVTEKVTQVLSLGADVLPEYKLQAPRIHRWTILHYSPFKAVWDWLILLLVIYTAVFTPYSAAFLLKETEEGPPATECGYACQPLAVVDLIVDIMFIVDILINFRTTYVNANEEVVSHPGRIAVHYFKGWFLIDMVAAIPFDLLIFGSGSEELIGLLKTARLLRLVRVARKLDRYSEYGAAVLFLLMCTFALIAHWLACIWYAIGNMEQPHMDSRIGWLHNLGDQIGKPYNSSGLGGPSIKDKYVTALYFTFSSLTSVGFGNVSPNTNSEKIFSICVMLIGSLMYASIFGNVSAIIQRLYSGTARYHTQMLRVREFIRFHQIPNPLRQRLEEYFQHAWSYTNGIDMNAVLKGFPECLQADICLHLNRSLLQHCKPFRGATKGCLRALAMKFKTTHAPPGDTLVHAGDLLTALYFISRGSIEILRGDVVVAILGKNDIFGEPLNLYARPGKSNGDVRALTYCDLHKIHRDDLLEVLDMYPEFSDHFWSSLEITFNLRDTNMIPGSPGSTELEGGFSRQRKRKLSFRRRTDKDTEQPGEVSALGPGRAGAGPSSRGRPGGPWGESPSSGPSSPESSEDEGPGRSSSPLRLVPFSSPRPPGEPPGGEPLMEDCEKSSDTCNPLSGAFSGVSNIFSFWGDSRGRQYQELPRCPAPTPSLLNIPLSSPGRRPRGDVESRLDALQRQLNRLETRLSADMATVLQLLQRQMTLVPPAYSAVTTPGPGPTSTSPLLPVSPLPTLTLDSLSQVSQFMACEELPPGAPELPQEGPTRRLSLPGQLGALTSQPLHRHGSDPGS

## COc1ccc(N)cc1
[1]
  Potency: 60.6 µM (active)
[2]
  Potency: 39.9 µM (active) [middle of 4 runs]
[3]
  Potency: 39.9 µM (active)
[4]
  Potency: inactive

## CCCC[n+]1ccccc1C
[1]
  Potency: inactive
[5]
  Potency: inactive
[2]
  Potency: inactive
[3]
  Potency: inactive
[4]
  Potency: inactive
[6]
  Potency: inactive
[7]
  Potency: inactive

## COc1ccccc1N
[1]
  Potency: inactive
[5]
  Potency: 17.8 µM (active) and 35.7 µM (active) and 12.6 µM (active)
[3]
  Potency: inactive
[4]
  Potency: 39.9 µM (active) and 32.3 µM (active) and 35.6 µM (active)
[6]
  Potency: inactive

## CCCCCCCCCCCCCCCCn1cc[n+](C)c1
[1]
  Potency: 7.86 µM (active) and inactive and 6.13 µM (active)
[8]
  Potency: inactive
[9]
  Potency: inactive
[4]
  Potency: 36.4 µM (active) and inactive and 71.2 µM (active)

## Oc1cccc2cccnc12
[10]
  max activation: -0.611% (inactive)

## O=C(O)CC(O)(CC(=O)O)C(=O)O
[5]
  Potency: inactive

## Cc1cc(Cl)ccc1N
[1]
  Potency: inactive
[5]
  Potency: 23 µM (active) and inactive and 22.4 µM (active)
[2]
  Potency: 20.5 µM (active) and 31 µM (active) and 22.4 µM (active)
[3]
  Potency: 28.9 µM (active) and 24.6 µM (active) and 25.2 µM (active)
[4]
  Potency: 11.5 µM (active) and 9.8 µM (active) and 7.96 µM (active)

## CCCCCCCCn1cc[n+](C)c1
[1]
  Potency: 13.6 µM (active) and 21.7 µM (active) and 17.4 µM (active)
[5]
  Potency: 5.68 µM (active) [middle of 4 runs]
[2]
  Potency: 39.9 µM (active) and inactive
[3]
  Potency: inactive
[4]
  Potency: inactive

## CCCCCCCCCCCC(=O)O
[1]
  Potency: inactive
[8]
  Potency: inactive
[11]
  Potency: inactive
[12]
  Potency: inactive
[9]
  Potency: inactive
[5]
  Potency: inactive
[2]
  Potency: 79.9 µM (active) and inactive
[3]
  Potency: 102 µM (active)
[4]
  Potency: inactive
[7]
  Potency: inactive

## CCCC[n+]1ccccc1
[1]
  Potency: inactive
[5]
  Potency: inactive
[2]
  Potency: inactive
[3]
  Potency: inactive
[4]
  Potency: inactive
[6]
  Potency: inactive
[7]
  Potency: inactive

## Nc1ccccc1
[1]
  Potency: inactive
[5]
  Potency: inactive and 64.5 µM (active)
[2]
  Potency: 30.9 µM (active) and 36.3 µM (active) and inactive
[3]
  Potency: inactive and 40.7 µM (active)
[4]
  Potency: 36.3 µM (active) and inactive and 27.5 µM (active)

## CCCCCC[n+]1ccccc1
[1]
  Potency: 11 µM (active) and inactive
[2]
  Potency: inactive
[3]
  Potency: inactive
[4]
  Potency: inactive
[6]
  Potency: inactive
[7]
  Potency: inactive
